# Measurements: PubChem BioAssay AID641 (Vanderbilt High Throughput Screening Facility, 2007)
# Out of some 58,000 compounds screened, about 3,400 (5.9%) were called active.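 Rule for the calls: active = luminescence count or its row- and column-corrected plate score outside the 99.7% band of the plate's sample wells, on either side; inactive = the rest.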 The sample as a whole holds a higher share of actives than the screen did.
# Molecular target: D(1A) dopamine receptor (Homo sapiens) (UniProt P21728)
# Sequence (P21728 whole entry, looked up): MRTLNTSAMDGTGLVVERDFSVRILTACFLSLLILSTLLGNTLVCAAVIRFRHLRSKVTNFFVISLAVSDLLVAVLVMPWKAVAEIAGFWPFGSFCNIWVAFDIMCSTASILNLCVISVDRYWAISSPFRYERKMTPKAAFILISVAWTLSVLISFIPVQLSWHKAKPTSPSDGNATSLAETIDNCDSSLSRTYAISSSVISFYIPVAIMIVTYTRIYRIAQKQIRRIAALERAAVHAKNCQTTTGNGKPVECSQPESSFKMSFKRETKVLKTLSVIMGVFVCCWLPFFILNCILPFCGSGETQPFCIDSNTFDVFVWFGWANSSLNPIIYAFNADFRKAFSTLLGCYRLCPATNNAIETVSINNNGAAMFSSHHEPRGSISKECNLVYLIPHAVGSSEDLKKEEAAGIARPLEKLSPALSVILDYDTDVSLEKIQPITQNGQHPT
# Experiment: D1 CRE-luciferase signal change, two-sided – cell-based, HEK293 D1, dopamine EC30, D1 allosteric modulator project, primary screen (AID 641)
# Conditions: dopamine EC30 potentiation, at 10 µM, actives deviate in either direction
row,SMILES,B-score
1,COc1ccc(OC)c(-n2cc3c(=O)n(C)c(=O)n(C)c3c2)c1,1.9 (inactive)
2,Cc1cc(C)n(-c2ccc(Cl)c(C(=O)O)n2)n1,-0.569 (inactive)
3,C=C1c2cc(CC)ccc2NC(=O)N1c1ccc(C)cc1,-1.84 (inactive)
4,CCOc1ccccc1Oc1cn[nH]c1-c1ccc(OC)cc1O,-0.51 (inactive)
5,CCOC(=O)c1c(NC(=O)CSc2nnc(CN3CCOCC3)n2C)sc2c1CCCC2,6.03 (active)
6,O=C(C1CCC1)N1CCc2cc(S(=O)(=O)NCc3cccnc3)ccc21,4.59 (active)
7,CCCN(CCC)C(=O)C1c2ccccc2Oc2ccccc21,0.123 (inactive)
8,OC(COc1ccccc1)Cn1cc(Br)cn1 (stereo unspecified),-0.000319 (inactive)
9,Fc1c(F)c(C(F)(F)F)c(F)c(F)c1N1CCN(c2ccc3nnc(C(F)(F)F)n3n2)CC1,0.11 (inactive)
10,COc1ccc(N2CCN(CCNC(=O)c3nnc(Cc4c(F)cccc4Cl)o3)CC2)cc1,-1.8 (inactive)
11,COc1ccc(CCNC(=O)CSc2nnc(-c3cccc(F)c3)o2)cc1OC,0.506 (inactive)
12,CCCc1nc(N)nc2c1C(=O)CC(C)(C)C2,14.2 (active)
13,COc1ccc(S(=O)(=O)N(CCCN2CCCC2=O)Cc2cc3c(C)ccc(C)c3[nH]c2=O)cc1,0.354 (inactive)
14,CN1C(C)(C)CC(NC(=O)CCC(=O)NC2CC(C)(C)N(C)C(C)(C)C2)CC1(C)C,0.00629 (inactive)
15,Cn1c2ccccc2c2c(C(=O)N3CCN(c4ccc(F)cc4)CC3)cn(C3CCCC3)c(=O)c21,0.395 (inactive)
16,O=C(NCc1cccnc1)c1ccc(CS(=O)(=O)c2ccc(Br)cc2)o1,-0.0969 (inactive)
17,O=C(CSC1=NCCS1)Nc1nc(-c2ccccc2)cs1,2.09 (inactive)
18,CCCc1nc2ccccc2c(C(=O)OCc2nnc(-c3cc(OC)c(OC)c(OC)c3)o2)c1CC,2.19 (inactive)
19,CC(=O)Nc1cccc(NC(=O)c2c(-c3ccccc3)noc2C)c1,0.894 (inactive)
20,COc1ccc(C2SCCN2S(=O)(=O)c2ccccc2)cc1OC (stereo unspecified),0.2 (inactive)
21,Cc1cc(C(=O)N2CCN(c3ccccn3)CC2)c(C)o1,-0.0773 (inactive)
22,COc1ccccc1NC(=O)CSc1nnc(Cc2cccn2C)n1-c1ccc(F)cc1,-0.801 (inactive)
23,Fc1ccc(-c2nnc3sc(-c4ccc5c(c4)OCO5)nn23)cc1,0.575 (inactive)
24,COc1ccc(OC)c2c1sc(=NC(=O)CN1C(=O)CCC1=O)n2C,2.86 (inactive)
25,O=c1cc(-c2ccccc2)nc(N2CCCCC2)[nH]1,4.97 (active)
26,Cn1c(=O)n(C)c2cc(C(=O)Nc3ccc4c(c3)OCO4)ccc21,-2.3 (inactive)

row,SMILES,B-score
1,COc1nc(NCc2ccc(Cl)cc2)nc(OC)n1,6.81 (active)
2,CC1(C)Cc2ccccc2-c2nc(CN3CCOCC3)[nH]c(=O)c21,11.8 (active)
3,CCN(CC)C(=O)CSc1nnc(-c2cccc(OC)c2)o1,-0.393 (inactive)
4,Cc1ccc(-c2nc(COC(=O)c3c(C)noc3C)cs2)cc1,-0.259 (inactive)
5,O=C(C1=C(O)C(=O)N(c2ncccn2)C1c1cccs1)c1ccco1 (stereo unspecified),-0.746 (inactive)
6,CN1c2ccccc2-c2nc3ccccc3n2C1c1ccco1 (stereo unspecified),-2.57 (inactive)
7,CCn1c(SCC(=O)Nc2ccc3c(c2)OCCO3)nc2c(c1=O)SC(C)C2 (stereo unspecified),2 (inactive)
8,CC(=O)NS(=O)(=O)c1ccccc1,0.0902 (inactive)
9,Cc1nc2ccccc2c2oc(C(=O)NCC3CCCO3)cc12 (stereo unspecified),1.81 (inactive)
10,CCN(CC)CCN1C(=O)C(=O)/C(=C(/O)c2ccccc2)C1c1ccccc1F (stereo unspecified),0.045 (inactive)
11,CC(=O)NC(C)(C)C1CC=C(C)/C(=N\O)C1 (stereo unspecified),0.674 (inactive)
12,COc1ccccc1-c1nnc(SCC(=O)Nc2ccccc2)o1,-1.39 (inactive)
13,O=C(C1CC1)N1CCN=C1SCc1ccc(Cl)cc1,0.0469 (inactive)
14,C=CCn1c(SCc2csc(C)n2)nc2scc(-c3ccc(C)o3)c2c1=O,-0.492 (inactive)
15,c1ccc(CSc2nnc(-c3ccco3)c(-c3ccco3)n2)cc1,0.706 (inactive)
16,COCCn1nnnc1CN1CCC(NC(=O)Nc2cccc(OC)c2)CC1,-0.857 (inactive)
17,O=S(=O)(NCCNS(=O)(=O)c1ccccc1)c1ccccc1,0.231 (inactive)
18,CCCCc1nc2ccccc2c(=O)n1NC(=O)c1c(O)c2cccc3c2n(c1=O)CC3,-0.934 (inactive)
19,Cc1cc(C)c(S(=O)(=O)NCCCN2CCOCC2)cc1Br,0.0527 (inactive)
20,C=CCn1cnc2scc(-c3ccccc3)c2c1=O,10.5 (active)
21,CCOc1ccc2nc(NCCNS(=O)(=O)c3ccccc3)c(C#N)cc2c1,0.768 (inactive)
22,COc1ccc(NC(=O)C2CCCN(S(=O)(=O)c3cccc4cccnc34)C2)cc1OC (stereo unspecified),11.5 (active)
23,C=CCNc1nc(C)nc(OC)n1,0.422 (inactive)
24,N#Cc1c(N)sc2c1CCN(C(=O)OCc1ccccc1)C2,5.84 (active)
25,COc1ccc(OC)c(S(=O)(=O)Nc2ccccc2F)c1,0.662 (inactive)
26,O=C(CCSc1ccccc1)NCCSc1ccccn1,0.117 (inactive)

row,SMILES,B-score
1,COCCNC(=O)c1snc2ccc(Cl)cc12,0.741 (inactive)
2,Cc1nc2cc(-c3ccc(F)cc3)nn2c(N2CCOCC2)c1C,3.86 (inactive)
3,COc1cc2[nH]c(=S)n(Cc3ccc(C)o3)c(=O)c2cc1OC,2.05 (inactive)
4,Cc1cccc(NC(=O)COc2ccc(Br)cc2C)n1,0.787 (inactive)
5,CCC(C)NC(=O)N[C@@H](CCSC)C(=O)O (stereo partly specified),-0.322 (inactive)
6,COc1ccc(C2=CC(c3cccc(OC)c3)n3nnnc3N2)cc1 (stereo unspecified),1.89 (inactive)
7,N#CCSc1nc2ccccc2c(=O)n1-c1ccccc1,7.87 (active)
8,O=C(CCn1c(=O)[nH]c2ccccc2c1=O)NCCCN1CCN(c2cccc(Cl)c2)CC1,-1.82 (inactive)
9,CCOc1ccc(-c2nnn(CC(=O)N3CCN(c4ccc(F)cc4)CC3)n2)cc1OCC,-0.401 (inactive)
10,COC(=O)C1C(=O)c2c([nH]c(C(=O)OCCSC)c2C)CC1C (stereo unspecified),0.0229 (inactive)
11,CCn1c(SCC(=O)Nc2nc3ccc(OC)cc3s2)nnc1-c1ccoc1C,-0.00542 (inactive)
12,COc1ccc(-c2nc(CS(=O)CC(=O)NCc3ccccn3)c(C)o2)cc1 (stereo unspecified),-1.3 (inactive)
13,O/N=C(\c1ccc2c(c1)OCCO2)C1CCCCC1,8.96 (active)
14,Cc1nnc2sc(-c3ccco3)nn12,0.854 (inactive)
15,CCOc1ccccc1NC(=O)C1CCC(CNc2c(N3CCOCC3)c(=O)c2=O)CC1 (stereo unspecified),-0.266 (inactive)
16,N#Cc1c(/N=C/N2CCCC2)oc(-c2ccccc2)c1-c1ccccc1,0.952 (inactive)
17,O=C(O)CCCC(=O)Nc1ccccc1-n1ccnc1,-0.0259 (inactive)
18,c1ccc2c(NCC3CCCO3)nc(-c3ccncc3)nc2c1 (stereo unspecified),6.75 (active)
19,COc1ccc(-c2noc(COc3ccc(Cl)c(C)c3)n2)cc1,-0.505 (inactive)
20,COC(=O)c1ccc(NC(=O)CSc2nnc(Cc3cccn3C)n2-c2ccc(F)cc2)cc1,-0.00937 (inactive)
21,O=C(Cn1cnc2c(nnn2Cc2ccc(F)cc2)c1=O)NCc1ccc2c(c1)OCO2,-1.24 (inactive)
22,CC(=O)Oc1ccc(C)cc1N1C(=O)c2ccc(C(=O)O)cc2C1=O,-0.324 (inactive)
23,COc1ccc(-c2cc(C(F)(F)F)nc(S(C)(=O)=O)n2)cc1OC,6.58 (active)
24,CN1CCN(CC(O)COCc2ccc3c(c2)OCO3)CC1 (stereo unspecified),3.63 (active)
25,CC12CN3CC(C)(CN(C1)C3c1ccc(Cl)cc1Cl)C2=O (stereo unspecified),-0.693 (inactive)
26,CCOc1ccc(Cn2nnc(C(=O)NCc3ccccc3)c2N)cc1,0.835 (inactive)

row,SMILES,B-score
1,O=S(N1CCCCCC1)C12CC3CC(CC(C3)C1)C2 (stereo unspecified),-1.48 (inactive)
2,Cc1nn(-c2ccccc2)c2c1C(=O)NC(=O)C(C)(C)C2,20.5 (active)
3,COC(=O)c1sc(NC(=O)c2ccc(OC)cc2OC)nc1C,-2.64 (active)
4,Cc1nc(-c2ccc(NC(=O)c3cccs3)cc2)cs1,-5.86 (active)
5,CCOC(=O)CN1C(=O)C(O)(CC(=O)c2ccccn2)c2ccccc21 (stereo unspecified),-0.341 (inactive)
6,Cc1cccc(NC(=O)c2ccc3ccccc3n2)n1,0.542 (inactive)
7,CCOc1ccc2[nH]c(=O)c(CN(Cc3nnnn3Cc3ccccc3)CC3CCCO3)cc2c1 (stereo unspecified),-0.307 (inactive)
8,c1nc(COc2nsnc2N2CCOCC2)cs1,1.59 (inactive)
9,Cc1cc(C)nc(SCc2ccccc2C#N)n1,1.42 (inactive)
10,COc1ccccc1Nc1nc(N)nc(CN(C)C2CCCCC2)n1,-0.094 (inactive)
11,COc1cccc(N2C(=O)C3CCCN3C2c2ccc(F)cc2)c1 (stereo unspecified),0.0389 (inactive)
12,Cc1ccc(N2C(=O)CC(NCc3ccc4c(c3)OCO4)C2=O)cc1Cl (stereo unspecified),0.36 (inactive)
13,COC(=O)c1ccc(NC(=O)c2ccco2)cc1,-1.96 (inactive)
14,CCCOC(=O)c1[nH]c2c(c1C)C(=O)CC(c1cc(OC)c(OC)c(OC)c1)C2 (stereo unspecified),-3.89 (active)
15,Cc1occc1C(=O)Nc1nnc(C2CCCCC2)s1,0.299 (inactive)
16,Cc1cc(N2CCN(Cc3ccc4c(c3)OCO4)CC2)n2ncnc2n1,0.443 (inactive)
17,O=C(Nc1nnc(-c2ccc(Cl)cc2)o1)c1ccccc1Br,-0.685 (inactive)
18,Cc1ccccc1C(=O)Nc1cccc(-c2nnc(SCC(=O)O)n2C)c1,-0.574 (inactive)
19,CCOc1ccc(C(=O)N(Cc2ccc(N(C)C)cc2)C2CCS(=O)(=O)C2)cc1 (stereo unspecified),0.116 (inactive)
20,COC(=O)Nc1ncc(CN2C(=O)c3ccccc3C2=O)s1,3.19 (active)
21,CC(C)(C)Nc1c(N)c(=O)oc2ccccc12,-1.25 (inactive)
22,N#CC1=C(N)Oc2cc(O)ccc2C1C1CCCCC1 (stereo unspecified),-0.438 (inactive)
23,CCc1nc(Nc2ccc3nccnc3c2)c2oc3ccccc3c2n1,-1.78 (inactive)
